The other results are listed elsewhere or left out. The true hit rate is not given.
B1: HC1625 (peptide)
chain: CAARLLARGGAGNASASA
B2: HC1029 (peptide)
chain: CAQTASRQAEAGNASASA
B3: HC801 (peptide)
chain: CAGVRTITTGAGNASASA
B4: HC2524 (peptide)
chain: CASTPCSIHLAGNASASA
B5: HC1843 (peptide)
chain: CATAPCSGSWAGNASASA
B6: FS-1822 (peptide)
chain: CARHERDAGVAGNASASA
B7: FS-2586 (peptide)
chain: CARQKRDWVIAGNASASA
B8: FU6 (peptide)
chain: CARQKRFVLSAGNASASA
B9: FS-2755 (peptide)
chain: CARQKRLFCRAGNASASA
B10: FS-2444 (peptide)
chain: CARQKRFVLSAGNASASA
B11: FS-2113 (peptide)
chain: CARYSRGVLSAGNASASA
B12: FS-2677 (peptide)
chain: CARHKRDWVVAGNASASA
B13: FS-2750 (peptide)
chain: CARQKRDTTHAGNASASA
B14: HC1644 (peptide)
chain: CALSGWFTAGAGNASASA
B15: HC303 (peptide)
chain: CAFLVGQLFTAGNASASA
B16: HC875 (peptide)
chain: CASGDVVVVAAGNASASA
B17: HC1729 (peptide)
chain: CAMEECSYHLAGNASASA
B18: TR10 (peptide)
chain: CAAPRSSMSNAGNASASA
B19: FS-2506 (peptide)
chain: CARQKRDANSAGNASASA
B20: FS-3033 (peptide)
chain: CARQKKADEPAGNASASA
B21: HC936 (peptide)
chain: CACQDHLEFWAGNASASA
B22: FS-1020 (peptide)
chain: CAKPRRRRKSAGNASASA
B23: FS-1019 (peptide)
chain: CAKPRRILRSAGNASASA
B24: FS-129 (peptide)
chain: CAGVGRVLRSAGNASASA
B25: FS-446 (peptide)
chain: CAKDGRRRKSAGNASASA
B26: HC297 (peptide)
chain: CASALYVGDLAGNASASA
B27: EK8 (peptide)
chain: CAVEGERGFFAGNASASA
B28: FS-987 (peptide)
chain: CADSSRPARFAGNASASA
B29: FS-767 (peptide)
chain: CAFKHRRARFAGNASASA
B30: FS-1186 (peptide)
chain: CAARQRRARFAGNASASA
B31: FS-1545 (peptide)
chain: CAMTHRWNRFAGNASASA
B32: FS-1135 (peptide)
chain: CALKGRPARFAGNASASA
B33: HC560 (peptide)
chain: CALLLALPQRAGNASASA
B34: HC2193 (peptide)
chain: CAEVRTSTWVAGNASASA
B35: HC2104 (peptide)
chain: CAIDVVCCSMAGNASASA
B36: HC1875 (peptide)
chain: CATTHCSGSWAGNASASA
B37: HC1377 (peptide)
chain: CAPCAAEEQKAGNASASA
B38: FS-1903 (peptide)
chain: CARKKRRRESAGNASASA
B39: FS-2967 (peptide)
chain: CARKKRQLYSAGNASASA
B40: FS-2213 (peptide)
chain: CARKKRFVSSAGNASASA
B41: FS-2343 (peptide)
chain: CARKKRLKESAGNASASA
B42: FS-3005 (peptide)
chain: CARNGRWEESAGNASASA
B43: HC266 (peptide)
chain: CASIVYEAADAGNASASA

Molecular target: furin, P09958
Sequence (P09958 whole entry): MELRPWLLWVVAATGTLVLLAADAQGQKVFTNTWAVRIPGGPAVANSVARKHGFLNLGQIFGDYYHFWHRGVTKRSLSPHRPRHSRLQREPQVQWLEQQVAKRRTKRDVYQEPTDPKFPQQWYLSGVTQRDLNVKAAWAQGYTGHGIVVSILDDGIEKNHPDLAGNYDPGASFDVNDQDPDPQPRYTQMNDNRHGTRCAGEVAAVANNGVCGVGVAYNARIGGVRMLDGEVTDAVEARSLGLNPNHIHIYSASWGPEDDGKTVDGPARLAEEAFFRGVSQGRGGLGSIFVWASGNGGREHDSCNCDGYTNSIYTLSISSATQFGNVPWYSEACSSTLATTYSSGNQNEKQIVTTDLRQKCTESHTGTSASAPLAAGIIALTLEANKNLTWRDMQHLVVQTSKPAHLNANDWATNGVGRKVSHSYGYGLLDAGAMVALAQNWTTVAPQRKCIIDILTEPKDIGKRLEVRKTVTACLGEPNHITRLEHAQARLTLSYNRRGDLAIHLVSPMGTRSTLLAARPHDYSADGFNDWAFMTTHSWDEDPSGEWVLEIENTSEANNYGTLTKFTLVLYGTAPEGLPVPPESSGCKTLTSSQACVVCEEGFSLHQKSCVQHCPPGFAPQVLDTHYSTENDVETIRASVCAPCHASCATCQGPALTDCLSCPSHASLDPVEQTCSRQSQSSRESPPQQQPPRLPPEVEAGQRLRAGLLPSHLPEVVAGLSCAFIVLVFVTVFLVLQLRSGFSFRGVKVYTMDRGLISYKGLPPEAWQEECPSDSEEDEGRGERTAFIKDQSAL
Assay: furin cleavage Z-score vs untreated control; higher = more cleavage, active = 3.5 or more, inactive = 1 or less, 8 variable residues between constant flanks
Description: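 Multiplexed peptide-cDNA fusion cleavage assay. 8-mer variable peptides flanked by constant Cys-Ala (N-term) and Ala-Gly-Asn-Ala-Ser-Ala-Ser-Ala (C-term) and conjugated to a cDNA oligonucleotide were bead-immobilised via the N-terminus. They were treated with purified furin at a 1:10 enzyme:substrate ratio in 50 mM HEPES pH 7.5, 1 mM CaCl2, 100 mM NaCl for 7.5, 15 or 30 min. Released cDNA was counted by next-generation sequencing, and log counts versus no-furin controls were lowess-adjusted and converted to robust Z-scores.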

Sequence	furin cleavage Z-score (7.5 min)	furin cleavage Z-score (15 min)	furin cleavage Z-score (30 min)
B1	-1.06 (inactive)	-1.7 (inactive)	-0.871 (inactive)
B2	1.23	0.0169 (inactive)	-0.455 (inactive)
B3	0.457 (inactive)	-0.157 (inactive)	-1.39 (inactive)
B4	-0.158 (inactive)	0.385 (inactive)	1.12
B5	-0.496 (inactive)	-0.615 (inactive)	-1.22 (inactive)
B6	0.322 (inactive)	0.612 (inactive)	-0.236 (inactive)
B7	2.07	4.34 (active)	6.74 (active)
B8	5.85 (active)	4.21 (active)	6.95 (active)
B9	-1.26 (inactive)	0.165 (inactive)	0.958 (inactive)
B10	4.98 (active)	5.66 (active)	7.27 (active)
B11	0.374 (inactive)	0.104 (inactive)	0.696 (inactive)
B12	4.03 (active)	1.73	8.28 (active)
B13	12.5 (active)	13.1 (active)	9.68 (active)
B14	-0.277 (inactive)	-0.506 (inactive)	-1.36 (inactive)
B15	-0.568 (inactive)	-0.266 (inactive)	0.343 (inactive)
B16	-0.568 (inactive)	-1.7 (inactive)	1.07
B17	-0.21 (inactive)	-0.538 (inactive)	-0.509 (inactive)
B18	-0.848 (inactive)	-0.0583 (inactive)	-0.668 (inactive)
B19	10.9 (active)	12 (active)	11.1 (active)
B20	-0.414 (inactive)	0.374 (inactive)	-1.07 (inactive)
B21	-1.02 (inactive)	-2.52 (inactive)	-2.85 (inactive)
B22	5.69 (active)	7.66 (active)	7.17 (active)

Sequence	furin cleavage Z-score (7.5 min)	furin cleavage Z-score (15 min)	furin cleavage Z-score (30 min)
B23	6.74 (active)	4.42 (active)	5.71 (active)
B24	7 (active)	7.17 (active)	7.2 (active)
B25	0.703 (inactive)	2.31	0.747 (inactive)
B26	-0.151 (inactive)	-0.752 (inactive)	-0.26 (inactive)
B27	-1.92 (inactive)	-1.33 (inactive)	-1.12 (inactive)
B28	0.601 (inactive)	2.61	1.35
B29	5.47 (active)	8.44 (active)	8.1 (active)
B30	7.96 (active)	10.3 (active)	9.01 (active)
B31	-0.191 (inactive)	1.1	-0.35 (inactive)
B32	1.12	3.63 (active)	3.8 (active)
B33	-0.644 (inactive)	-0.224 (inactive)	-1.36 (inactive)
B34	0.577 (inactive)	-0.283 (inactive)	2.14
B35	-0.251 (inactive)	0.23 (inactive)	1.61
B36	-0.832 (inactive)	-0.00567 (inactive)	-1.4 (inactive)
B37	0.0863 (inactive)	-1.23 (inactive)	0.435 (inactive)
B38	4.55 (active)	6.12 (active)	4.85 (active)
B39	7.88 (active)	8.76 (active)	9.63 (active)
B40	9.34 (active)	10.7 (active)	11.2 (active)
B41	0.749 (inactive)	2.21	1.93
B42	-0.164 (inactive)	-0.44 (inactive)	0.183 (inactive)
B43	0.365 (inactive)	0.0281 (inactive)	0.406 (inactive)
